Results filed as inconclusive are left out. Activity calls are given as the source filed them. Calls follow the shape of the dose curve; as a rule, active = well fitted inhibition curve with a large enough effect; inconclusive = small, poorly fitted or top-dose-only effect; inactive = flat fitted curve, though single readings scatter.
Target: Luciferin 4-monooxygenase (Photinus pyralis) (UniProt P08659)
Assay: qHTS Assay for Inhibitors of Firefly Luciferase from the GSK Published Protein Kinase Inhibitor Set
Conditions: purified firefly luciferase, luminescence inhibition; series mostly up to 57.5 µM; activity change, negative = inhibition: at the top concentration
Method in brief: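 Purified P. pyralis luciferase, 10nM, with 10uM D-luciferin and 10uM ATP in 50mM Tris acetate pH 7.5, 10mM Mg acetate, 0.01% Tween-20, 0.05% BSA. Titration ~60uM to 300pM; luminescence read after about 5 min.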
% is scaled to controls: 0 for no effect and ±100 for the full control effect; potency is read from the fitted curve at half-maximal effect.

Luciferin 4-monooxygenase (Photinus pyralis), sequence (P08659 whole entry, looked up): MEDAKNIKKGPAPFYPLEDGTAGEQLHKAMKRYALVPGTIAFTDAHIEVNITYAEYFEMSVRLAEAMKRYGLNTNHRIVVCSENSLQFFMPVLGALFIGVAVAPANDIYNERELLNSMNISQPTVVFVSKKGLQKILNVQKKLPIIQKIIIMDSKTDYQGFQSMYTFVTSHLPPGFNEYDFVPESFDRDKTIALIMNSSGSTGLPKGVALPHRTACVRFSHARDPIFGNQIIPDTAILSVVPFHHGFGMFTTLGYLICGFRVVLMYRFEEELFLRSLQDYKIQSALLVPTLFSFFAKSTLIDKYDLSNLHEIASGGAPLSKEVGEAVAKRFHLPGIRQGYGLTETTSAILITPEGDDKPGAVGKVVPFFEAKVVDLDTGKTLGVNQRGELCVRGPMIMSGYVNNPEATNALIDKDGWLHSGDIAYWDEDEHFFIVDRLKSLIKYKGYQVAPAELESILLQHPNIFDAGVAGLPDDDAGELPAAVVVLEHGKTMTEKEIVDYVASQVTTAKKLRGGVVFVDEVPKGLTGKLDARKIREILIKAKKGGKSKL

Activity change, negative = inhibition, inactive:
CC(Oc1cc(-n2cnc3ccc(OCC(O)CO)cc32)sc1C(N)=O)c1ccccc1Cl (stereo not drawn) 6.05%, Cc1cccc(-c2[nH]ncc2-c2ccc3ncccc3n2)n1 13.3%, Fc1cccc(COc2ccc(Nc3ncncc3C#Cc3ccccc3)cc2Cl)c1 1.29%, CC1=C(C(=O)Nc2ccc3n[nH]c(C)c3c2)C(c2ccc(C(F)(F)F)cc2)CC(=O)N1 (stereo not drawn) -0.842%, Cc1cc(O)cc(C)c1C=Cc1cncc(C(=O)N(C)C)c1 9.42%, Cc1nn(C)c2cc(N(C)c3ccnc(Nc4cccc(S(N)(=O)=O)c4)n3)ccc12 0.13%, CC(=O)Nc1cccc(C#Cc2cncnc2Nc2ccc(OCc3cccc(F)c3)c(Cl)c2)c1 -10.2%, NS(=O)(=O)c1ccc(N=Nc2c(O)[nH]c3cccc(CCc4ccncc4)c23)cc1 7.91%, O=S(=O)(CCOCc1ccc(-c2ccc3ncnc(Nc4ccc(OCc5cccc(F)c5)c(Cl)c4)c3c2)o1)c1ccccc1 6.47%, Fc1ccc(Nc2nccc(-c3c(-c4ccc(C(F)(F)F)cc4)nn4ncccc34)n2)cc1F -1.73%, Cc1cc(O)cc(C)c1C=Cc1cncc(C(=O)OC(C)(C)C)c1 -0.255%, CCCN1CCC(c2ccc(Nc3nc(Nc4cc(F)ccc4C(N)=O)c4cc[nH]c4n3)c(OC)c2)CC1 27.5%, CCn1c(-c2nonc2N)nc2c(C#CC(C)(C)O)ncc(OCC3CCNCC3)c21 6.19%, COc1ccc2c(-c3ccnc(Nc4cccc(OC(F)(F)F)c4)n3)cnn2n1 6.14%, FC(F)(F)c1ccc(-c2nn3ncccc3c2-c2ccnc(Nc3ccc4c(c3)OCCO4)n2)cc1 -13.8%, CN(C)c1cc2c(Nc3ccc4c(cnn4Cc4ccccc4)c3)ncnc2cn1 -7.49%, Nc1nccc(-c2c(-c3ccc(F)cc3)nn3cc(C(F)(F)F)ccc23)n1 -2.4%, COc1cc(Nc2ncc(-c3ccccc3)o2)cc(OC)c1OC -14.6%, Cc1cccc2c(N=Nc3ccc(S(N)(=O)=O)cc3)c(O)[nH]c12 -17.8%, O=C(O)c1ccc(Oc2nccc(-c3c(-c4ccc(F)cc4)ncn3C3CCNCC3)n2)cc1 12.2%, COc1cc(N2CCN(C(C)C)CC2)ccc1Nc1nc(Nc2cccc3ncccc23)c2cc[nH]c2n1 39.4%, CCn1c(-c2nonc2N)nc2c(C#CC(C)(C)O)ncc(OC3CCNCC3)c21 -0.275%, COc1cc2ncn(-c3cc(OCc4ccccc4C(F)(F)F)c(C(=O)N(C)C)s3)c2cc1OC 6.24%, COc1cc(C)c(NC(=O)CN(C)C)cc1Nc1nc(Nc2cccc(F)c2C(N)=O)c2cc[nH]c2n1 2.64%, COc1cccc(-n2ncc3c(NN=Cc4ccc(C)cc4)ncnc32)c1 -8.95%, Nc1ncc(-c2cccc(S(N)(=O)=O)c2)c2scc(-c3ccc(F)c(Cl)c3)c12 -12.8%, NC(=O)c1cc(-c2ccc(F)cc2)cc(-c2ccncc2)c1N 0.778%, COc1cc2ncn(-c3cc(OCc4ccccc4S(C)(=O)=O)c(C#N)s3)c2cc1OC 5.28%, CNC(=O)c1cccc(C#Cc2cncnc2Nc2ccc(OCc3cccc(F)c3)c(Cl)c2)c1 -14.8%, CS(=O)(=O)CCNCc1ccc(-c2ccc3ncnc(Nc4ccc(OCc5cccc(F)c5)c(C(F)(F)F)c4)c3c2)o1 -13%

Potency, active:
CCn1c(-c2nonc2N)nc2cnc(Oc3cccc(NC(=O)c4ccc(N(C)C)cc4)c3)cc21 1030 nM, COc1cc(Nc2ncc(-c3ccccc3)o2)cc(OC)c1 6510 nM, N#Cc1c(NC(=O)c2ccc(F)cc2)sc2c1CCCC2 919 nM

Reference: PubChem BioAssay AID652016 (National Center for Advancing Translational Sciences (NCATS), 2013)
